Assay [1] has as its system PRMT1 (protein arginine N-methyltransferase 1). Briefly: PRMT1 binders on small-molecule microarrays, primary screen, biochemical, small-molecule microarray, 635 nm fluorescence (AID 1088).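 Note: binding of Prmt1 protein to compounds spotted on small-molecule microarray slides.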 The note with it: small-molecule microarray binding, higher = more signal.
Assay [2] can be described thus: yeast growth modulation, basal conditions, primary screen, YJM789 clinical isolate, OD600, 24 h (AID 1089).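 Note: growth of clinical yeast isolate S. cerevisiae YJM 789 seeded 1000 cells per well; test concentration not given here.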 The note with it: S. cerevisiae YJM789 growth, higher = more signal, called active from +8 up or from −8 down.
Assay [3] in a line: fission yeast growth modulation, primary screen, strain 972, OD600, 24 h, no modulator (AID 1090).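 Note: basal condition with compound alone and no growth modifier present; test concentration not given here.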 The note with it: S. pombe 972 growth, higher = more signal, called active from +8 up or from −8 down.
A short description of assay [4]: S. cerevisiae growth modulation with rapamycin, primary screen, strain BY4716, OD600, 96 h (AID 1091). Note: test concentration not given here. The conditions noted are these: higher = more signal, called active from +8 up or from −8 down.
Assay [5] has as its target Torsin-1A-interacting protein 2 (Homo sapiens) (UniProt Q8NFQ8). Briefly: LULL1 binders on small-molecule microarray, primary screen, cell lysate, human LULL1 lysate, 635/667 nm fluorescence (AID 1092).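 Note: probe is lysate of COS7 cells overexpressing human LULL1; score merges per-feature 667 nm fluorescence with signal-to-noise.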 The conditions noted are these: hLULL1 lysate binding, 635 nm fluorescence, higher = more signal.
A short description of assay [6]: E. coli growth modulation, two-sided OD650, primary screen, E. coli filamentation project, strain DRC41, 24 h (AID 1093).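 Note: MC1000 strain lacking acrAB efflux and sulA so SOS filamentation is blocked; test concentration not given here.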 The note with it: OD650, 24 h, higher = more signal, called active from +8 up or from −8 down.
The nature of assay [7]: small-molecule microarray binders of probe aLefty2, primary screen, biochemical, biotinylated probe, 635/667 nm fluorescence (AID 1094).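 Note: score merges spot fluorescence near 667 nm with spot signal-to-noise ratio.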 The conditions noted are these: higher = more signal.
In assay [8] the test system is Noggin (protein binding on small-molecule microarray). Briefly: Noggin binders on small-molecule microarray, primary screen, biochemical, 635/667 nm fluorescence (AID 1095).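 Note: score merges 667 nm feature fluorescence with signal to noise over triplicate slides.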 The conditions noted are these: 635 nm fluorescence, higher = more signal.
Assay [9] deals with Neurogenic locus notch homolog protein 3 (Homo sapiens) (UniProt Q9UM47). Briefly: NOTCH3 binders on small-molecule microarray, primary screen, biochemical, 635/667 nm fluorescence (AID 1096). The note with it: NOTCH3 binding, 635 nm fluorescence, higher = more signal.
Assay [10] can be described thus: small-molecule microarray binders of probe aEGFR, primary screen, biochemical, biotinylated probe, 635/667 nm fluorescence (AID 1097).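 Note: probe is a biotinylated anti-EGFR antibody binding compounds printed on slides; score combines fluorescence near 667 nm and signal to noise of each spot.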 The note with it: higher = more signal.

Calls of active or inactive are those of the source.

Chain of Neurogenic locus notch homolog protein 3 (Homo sapiens) (Q9UM47 whole entry, looked up): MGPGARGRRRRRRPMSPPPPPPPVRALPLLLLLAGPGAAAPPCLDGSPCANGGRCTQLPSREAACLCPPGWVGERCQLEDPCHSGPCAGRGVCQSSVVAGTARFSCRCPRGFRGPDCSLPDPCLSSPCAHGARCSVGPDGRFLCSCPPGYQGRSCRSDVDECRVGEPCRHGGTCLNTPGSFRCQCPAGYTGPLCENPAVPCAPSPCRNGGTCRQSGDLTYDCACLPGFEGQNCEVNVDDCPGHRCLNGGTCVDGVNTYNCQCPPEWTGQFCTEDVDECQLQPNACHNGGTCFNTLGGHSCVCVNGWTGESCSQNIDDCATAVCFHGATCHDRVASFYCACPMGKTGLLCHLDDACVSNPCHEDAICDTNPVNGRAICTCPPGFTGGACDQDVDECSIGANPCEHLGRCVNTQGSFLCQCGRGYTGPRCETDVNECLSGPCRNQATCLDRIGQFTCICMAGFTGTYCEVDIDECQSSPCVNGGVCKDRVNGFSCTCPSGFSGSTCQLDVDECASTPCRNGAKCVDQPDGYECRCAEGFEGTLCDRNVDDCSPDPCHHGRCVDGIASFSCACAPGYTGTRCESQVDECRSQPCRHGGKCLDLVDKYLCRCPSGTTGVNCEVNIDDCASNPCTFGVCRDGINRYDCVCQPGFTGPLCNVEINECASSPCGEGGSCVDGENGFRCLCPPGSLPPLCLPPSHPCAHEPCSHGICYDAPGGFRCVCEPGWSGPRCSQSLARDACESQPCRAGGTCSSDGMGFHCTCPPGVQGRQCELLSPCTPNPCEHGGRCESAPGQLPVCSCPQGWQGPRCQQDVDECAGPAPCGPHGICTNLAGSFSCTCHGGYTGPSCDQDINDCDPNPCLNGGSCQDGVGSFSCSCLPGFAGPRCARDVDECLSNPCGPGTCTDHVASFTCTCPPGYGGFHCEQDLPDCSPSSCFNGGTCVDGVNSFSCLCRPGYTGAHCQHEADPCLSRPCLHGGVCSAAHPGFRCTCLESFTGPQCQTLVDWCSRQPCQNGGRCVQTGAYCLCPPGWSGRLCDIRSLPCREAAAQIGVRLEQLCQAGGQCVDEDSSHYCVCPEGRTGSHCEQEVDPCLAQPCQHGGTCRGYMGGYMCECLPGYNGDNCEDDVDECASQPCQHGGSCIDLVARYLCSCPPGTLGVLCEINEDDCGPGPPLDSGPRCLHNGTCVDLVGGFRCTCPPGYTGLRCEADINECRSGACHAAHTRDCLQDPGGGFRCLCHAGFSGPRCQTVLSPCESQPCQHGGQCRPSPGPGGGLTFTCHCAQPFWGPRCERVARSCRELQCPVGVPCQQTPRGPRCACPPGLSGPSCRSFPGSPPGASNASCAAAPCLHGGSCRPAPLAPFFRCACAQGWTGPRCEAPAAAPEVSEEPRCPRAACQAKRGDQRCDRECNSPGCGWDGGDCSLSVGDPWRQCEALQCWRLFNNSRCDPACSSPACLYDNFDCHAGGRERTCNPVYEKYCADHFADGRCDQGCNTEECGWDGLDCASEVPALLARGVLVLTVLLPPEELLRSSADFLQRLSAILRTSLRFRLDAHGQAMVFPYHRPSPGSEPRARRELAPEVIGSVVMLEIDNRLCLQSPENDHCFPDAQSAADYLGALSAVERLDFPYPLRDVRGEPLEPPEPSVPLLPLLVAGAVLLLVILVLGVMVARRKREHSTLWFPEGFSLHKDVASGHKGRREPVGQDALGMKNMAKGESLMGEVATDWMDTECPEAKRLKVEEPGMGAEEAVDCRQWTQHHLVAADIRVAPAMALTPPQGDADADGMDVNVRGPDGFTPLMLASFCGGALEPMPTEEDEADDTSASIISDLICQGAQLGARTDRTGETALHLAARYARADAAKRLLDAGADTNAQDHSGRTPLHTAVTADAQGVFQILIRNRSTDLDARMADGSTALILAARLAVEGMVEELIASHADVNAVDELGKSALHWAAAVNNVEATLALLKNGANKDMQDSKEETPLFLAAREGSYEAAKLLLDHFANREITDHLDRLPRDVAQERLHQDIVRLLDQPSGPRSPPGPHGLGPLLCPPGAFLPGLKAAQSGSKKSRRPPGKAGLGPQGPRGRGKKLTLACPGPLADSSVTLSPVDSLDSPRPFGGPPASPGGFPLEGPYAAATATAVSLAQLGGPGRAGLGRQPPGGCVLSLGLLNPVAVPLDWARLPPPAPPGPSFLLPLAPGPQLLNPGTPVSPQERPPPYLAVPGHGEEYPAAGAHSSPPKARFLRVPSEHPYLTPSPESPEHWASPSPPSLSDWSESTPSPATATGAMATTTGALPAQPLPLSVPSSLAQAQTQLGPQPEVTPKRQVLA
Chain of Torsin-1A-interacting protein 2 (Homo sapiens) (Q8NFQ8 whole entry, looked up): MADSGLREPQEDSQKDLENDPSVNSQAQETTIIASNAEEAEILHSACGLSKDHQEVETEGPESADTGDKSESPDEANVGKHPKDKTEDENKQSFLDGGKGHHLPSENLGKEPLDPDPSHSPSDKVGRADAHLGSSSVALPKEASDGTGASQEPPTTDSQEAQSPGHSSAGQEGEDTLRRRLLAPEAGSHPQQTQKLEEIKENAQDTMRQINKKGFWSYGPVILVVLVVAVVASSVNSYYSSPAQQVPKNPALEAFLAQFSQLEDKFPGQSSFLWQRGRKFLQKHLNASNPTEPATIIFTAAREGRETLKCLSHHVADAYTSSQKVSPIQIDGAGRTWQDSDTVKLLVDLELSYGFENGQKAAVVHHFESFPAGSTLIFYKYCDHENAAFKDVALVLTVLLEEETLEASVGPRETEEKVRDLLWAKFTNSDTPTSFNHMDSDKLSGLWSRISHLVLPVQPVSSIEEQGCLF

For `COC(=O)[C@@]1(Cc2ccccc2)[C@H]2c3cc(C(=O)N(C)C)n(Cc4ccc(C)o4)c3C[C@H]2CN1C(=O)c1ccccc1`, the composite z-score in assay [1] is 0.163; in assay [5], 2.93; in assay [7], 0.746; in [8], -0.471; in [9] it was 1.13; in assay [10], 0.667. Also, the z-score in [2] is 1.07 (inactive); in assay [3], 0.65 (inactive); in assay [4] it was 0.982 (inactive); in assay [6] it was -1.64 (inactive).
Turning to `O=C1NC(=O)C2C1C=CC(C(O)c1ccco1)N2Nc1ccc(Cl)cc1Cl` (stereo not given), the composite z-score in assay [1] was 0.232; in assay [5], 1.72; in assay [7], -0.103; in [8], 0.223; in assay [9] it was 0.417; in [10] it was -0.0362. Besides, the z-score in assay [2] was -25.2 (active); in [3], -1.67 (inactive); in assay [4], -0.647 (inactive); in assay [6], -1.49 (inactive).
With `Cn1cccc1C(O)C1C=CC2C(=O)N(c3ccccc3)C(=O)C2N1Nc1ccccc1` (stereo not given), the composite z-score was 1.56 in assay [1]; 3.37 in assay [5]; 0.27 in assay [7]; 0.781 in assay [8]; 1.02 in assay [9]; 0.0651 in assay [10]. Also, the z-score in assay [2] is 0.537 (inactive); in assay [3] it was 0.445 (inactive); in assay [4], 0.566 (inactive); in assay [6], -0.598 (inactive).
Regarding `O=c1cccc(-c2ccc([N+](=O)[O-])cc2)o1`, the composite z-score is 1.03 in assay [1]; 0.706 in assay [5]; -0.139 in assay [7]; 1.17 in assay [8]; 0.375 in [9]; -0.0644 in assay [10]. The z-score is -0.778 (inactive) in assay [2], 1.25 (inactive) in assay [3], -0.495 (inactive) in assay [4] and 0.188 (inactive) in [6].
On to `CS(=O)(=O)CCOC(=O)C1=CC(CCCO)=CC(c2ccc(CN3CCCC3)cc2)N(Cc2sc3ccccc3c2Cl)C=C1C(=O)OCCS(C)(=O)=O` (stereo not given), for which the composite z-score came out at 1.54 in assay [1]; 2.06 in [5]; 0.27 in [7]; 0.563 in assay [8]; 1.04 in assay [9]; 0.447 in [10]. In addition, the z-score was -0.381 (inactive) in assay [2], -5.83 (inactive) in assay [3], -1.41 (inactive) in assay [4] and -0.853 (inactive) in assay [6].
Regarding `NC(=O)[C@@]1(Cc2ccccc2)COC(c2ccc(OCCCO)cc2)=N1`, the composite z-score is -0.57 in assay [1]; 3.05 in assay [5]; -0.0736 in assay [7]; -0.555 in assay [8]; -0.537 in assay [9]; -0.136 in [10]. The z-score in assay [2] is 1.2 (inactive); in assay [3], 0.196 (inactive); in assay [4], 1.19 (inactive); in [6], 1.05 (inactive).
Regarding `CC(C)N1CC=CC23O[C@@H]4C=CCCOC(=O)C4[C@H]2C(=O)N(CCCO)[C@@H]3C1=O` (stereo not given in full), the composite z-score is 0.521 in [1]; 2.1 in assay [5]; -0.215 in assay [7]; -0.0322 in assay [8]; 0.236 in assay [9]; -0.226 in assay [10]. Moreover, the z-score in assay [2] was -0.198 (inactive); in assay [3], -0.861 (inactive); in [4], -0.824 (inactive); in [6], 2.83 (inactive).
`CCOC(=O)C[C@H]1[C@H](OC(=O)c2cc3ccccc3oc2=O)[C@@H](NC(=O)CC(C)C)c2cc(OCCCO)ccc2N1C(=O)c1ccc2ccccc2n1`: the composite z-score is 1.04 in assay [1]; 1.09 in assay [5]; -0.0916 in [7]; 0.746 in assay [8]; 0.982 in assay [9]; 0.326 in [10]. Further, the z-score in [2] is 0.475 (inactive); in [3], 0.376 (inactive); in [4], 0.665 (inactive); in [6] it was -0.588 (inactive).
Consider `COCCOC(=O)N1C(=O)[C@@]2(c3cc(C#CC4(O)CCCCCC4)ccc31)[C@H](C(=O)N1CCc3cc(OC)c(OC)cc3C1)[C@H]1C(=O)O[C@H](c3ccccc3)[C@H](c3ccccc3)N1[C@@H]2c1ccc(OCCO)cc1`, for which the composite z-score in assay [1] is 1.54; in assay [5], 2.03; in [7] it was -0.0585; in [8] it was 1.3; in assay [9], 1.09; in [10] it was -0.0234. Besides, the z-score is 1.98 (inactive) in assay [2], 0.932 (inactive) in assay [3], 4.4 (inactive) in [4] and 0.0446 (inactive) in assay [6].
For `CC(C)[Si](C#C[Si](C(C)C)(C(C)C)C(C)C)(O[C@H](c1ccccc1)c1cn(Cc2ccccc2)nn1)C(C)C`, the composite z-score in assay [1] is 1.26; in assay [5], 0.754; in assay [7] it was -0.028; in assay [8] it was 0.751; in [9] it was 0.361; in assay [10] it was 0.0129. In addition, the z-score was 0.242 (inactive) in [2], 0.641 (inactive) in assay [3], 0.0108 (inactive) in [4] and 0.769 (inactive) in assay [6].
With `C=C[C@H](C)[C@H](OC(=O)Nc1ccc(SC)cc1)c1ccc(OCCO)cc1`, the composite z-score was 1.31 in assay [1]; 1.53 in [5]; 0.0548 in assay [7]; 0.415 in assay [8]; 0.862 in assay [9]; -0.15 in [10]. Also, the z-score in assay [2] was -3.79 (inactive); in assay [3], -2.34 (inactive); in assay [4] it was 0.375 (inactive); in [6], 0.938 (inactive).
Consider `COCCOC(=O)N1C(=O)[C@@]2(c3cc(C#CC4(O)CCCCCC4)ccc31)[C@H](C(=O)Nc1nc3ccccc3s1)[C@H]1C(=O)O[C@H](c3ccccc3)[C@H](c3ccccc3)N1[C@@H]2c1ccc(O)cc1`, for which the composite z-score in [1] was 1.54; in assay [5], 2.21; in assay [7], -0.0022; in assay [8], 0.683; in assay [9] it was 1.04; in [10], 0.0692. Also, the z-score was 0.806 (inactive) in assay [2], 0.572 (inactive) in assay [3], 1.33 (inactive) in assay [4] and 0.0347 (inactive) in assay [6].
As to `CN(C)C(=O)[C@]1(CCC(=O)OC(C)(C)C)N=C(c2ccc(OCCCO)cc2)O[C@@H]1c1ccccc1CN=[N+]=[N-]`, the composite z-score in [1] was 1.18; in assay [5], 3.81; in assay [7] it was 0.0987; in [8], 0.717; in [9], -0.162; in assay [10], -0.149. Besides, the z-score was -0.299 (inactive) in assay [2], -1.65 (inactive) in [3], -0.619 (inactive) in [4] and 0.682 (inactive) in assay [6].
Turning to `COc1ccc(CCNC(=O)[C@@]2(Sc3ccc(C)cc3)CC(=O)N(Cc3ccccc3C(F)(F)F)[C@@H]2c2ccc(CO)cc2I)cc1`, the composite z-score in assay [1] was 1; in assay [5], 1.97; in assay [7] it was -0.0668; in [8], -1.46; in [9] it was -1.03; in assay [10], -0.264. The z-score in assay [2] was -1.65 (inactive); in assay [3] it was -4.64 (inactive); in assay [4] it was 1.22 (inactive); in assay [6], 0.404 (inactive).
